Some test systems named below: HCT-15 colon; HT29 colon; SNB-75 CNS; SNB-19 CNS; U251 CNS; PC-3 prostate; SK-MEL-5 melanoma; UACC-62 melanoma; LOX IMVI melanoma; SK-MEL-28 melanoma.
Common to all, as to assay: NCI-60 one-dose screen, 48 h (100 = growth as untreated, 0 = no growth, -100 = all killed)
Conditions in all cases: 10 µM unless noted

The structures appear in SMILES notation. Compounds without any hit were thinned out: in the full panel of roughly 83,000, 20% have a hit.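 Cell lines were cultured in 96-well plates, exposed to a single compound concentration, and assessed for percent growth 48 hours later.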 Values without a mark were called inactive. Active and inactive are the calls of the source. The calls were made as follows: active = growth percent below 10; inactive = the rest.

Take `Cc1ccc(O)c(Cc2ccccc2)c1`: the growth is 107% with HCT-15 colon; 97.2% in the test on HT29 colon; 74.9% in the test with SNB-75 CNS; 96.9% in the test on SNB-19 CNS; 94.6% in the test on U251 CNS; 79.9% with PC-3 prostate. The growth with SK-MEL-5 melanoma was 109%; in the test with UACC-62 melanoma, 90.2%; with LOX IMVI melanoma, 96.4%; in the test with SK-MEL-28 melanoma, 108%.

Take `Cc1ccc(-c2cnc3sc4ccc(Cl)cc4n23)cc1`: the growth is 100% with HCT-15 colon; 99.8% in the test on HT29 colon; 93.9% in the test with SNB-75 CNS; 96.4% with SNB-19 CNS; 105% with U251 CNS; 82.6% with PC-3 prostate. Besides, the growth was 95.6% in the test with SK-MEL-5 melanoma, 87.9% in the test with UACC-62 melanoma, 94.2% with LOX IMVI melanoma and 109% in the test with SK-MEL-28 melanoma.

In the case of `C=CCn1c(SCC(=O)Nc2ccc(/C(C)=N\O)cc2)nnc1-c1cc(-c2ccc(Cl)cc2)nc2ccccc12`, the growth in the test on HCT-15 colon is 25.1%; in the test on HT29 colon it was 24.7%; in the test on SNB-75 CNS, 40.9%; in the test on SNB-19 CNS it was 49.4%; in the test with U251 CNS, 25.8%; in the test on PC-3 prostate, 22.9%. For the same compound, the growth in the test on SK-MEL-5 melanoma is 33.9%; in the test on UACC-62 melanoma, 25.5%; in the test with LOX IMVI melanoma, -66.6% (active); in the test with SK-MEL-28 melanoma, 45.3%.

For the compound `C=CCn1c(C)nc2cc(Nc3nc(N4CCOCC4)nc4nc[nH]c34)ccc21`, the growth is 90.9% in the test on HCT-15 colon; 99.7% with HT29 colon; 80.4% with SNB-75 CNS; 95.4% in the test with SNB-19 CNS; 91.3% in the test on U251 CNS; 79.9% in the test on PC-3 prostate. For the same compound, the growth in the test with SK-MEL-5 melanoma was 96.2%; with UACC-62 melanoma, 88.9%; with LOX IMVI melanoma it was 95.2%; in the test on SK-MEL-28 melanoma it was 102%.

Regarding `C#CCNC(=S)N/N=C(\C)c1ccccn1`, the growth in the test on HCT-15 colon was 28.4%; with HT29 colon, 31.5%; in the test with SNB-75 CNS, 43.4%; in the test with SNB-19 CNS, 38.8%; in the test on U251 CNS it was 23.1%; in the test on PC-3 prostate it was 48.1%. Besides, the growth with SK-MEL-5 melanoma is -30.5% (active); in the test with UACC-62 melanoma it was -5.96% (active); in the test on LOX IMVI melanoma, 15.3%; in the test on SK-MEL-28 melanoma, 55.3%.

For the compound `CC(C)NC(=O)OCC#CCOC(=O)NC(C)C`, the growth was 108% in the test on HCT-15 colon; 104% with HT29 colon; 89.5% in the test on SNB-75 CNS; 97.5% in the test on SNB-19 CNS; 99.5% with U251 CNS; 97% in the test with PC-3 prostate. The growth with SK-MEL-5 melanoma is 106%; in the test on UACC-62 melanoma it was 99.6%; in the test with LOX IMVI melanoma, 104%; in the test on SK-MEL-28 melanoma it was 104%.

Regarding `COc1cc(NC(C)CCCN)c2ncccc2c1Sc1ccc(Cl)cc1` (stereo not given), the growth in the test on HCT-15 colon is 39.3%; in the test with HT29 colon it was -46.4% (active); in the test with SNB-75 CNS, 48.7%; with SNB-19 CNS it was 78.3%; in the test on U251 CNS it was 39.3%; with PC-3 prostate, 47.1%. Besides, the growth with SK-MEL-5 melanoma was 67.3%; in the test with UACC-62 melanoma, 81.2%; with LOX IMVI melanoma, -62.4% (active); in the test on SK-MEL-28 melanoma it was 93.3%.

As for `Brc1ccccc1Cn1c(-c2cncs2)nc2ccccc21`, the growth with HCT-15 colon is 82.8%; in the test on HT29 colon, 80.7%; in the test on SNB-75 CNS, 53%; in the test with SNB-19 CNS, 84.6%; in the test with U251 CNS it was 84.8%; in the test on PC-3 prostate, 57.2%. Moreover, the growth in the test on SK-MEL-5 melanoma is 76.2%; in the test with UACC-62 melanoma, 70.1%; with LOX IMVI melanoma, 75.8%; in the test with SK-MEL-28 melanoma, 104%.

As to `CC(C)NCCCCCNc1cc(O)cc2cccnc12`, the growth is 94.6% with HCT-15 colon; 54.2% with HT29 colon; 56.4% in the test with SNB-75 CNS; 107% in the test on SNB-19 CNS; 101% in the test on U251 CNS; 92.4% in the test with PC-3 prostate. The growth was 88.2% in the test with SK-MEL-5 melanoma, 94.5% with UACC-62 melanoma, 72.2% with LOX IMVI melanoma and 91.6% with SK-MEL-28 melanoma.

For `NC(N)=N/N=C\c1cccc(OCc2ccccc2)c1`, the growth in the test with HCT-15 colon is 45%; in the test with HT29 colon it was 1.4% (active); with SNB-75 CNS it was 63.8%; in the test on SNB-19 CNS, 83.2%; with U251 CNS, 23.3%; in the test with PC-3 prostate, 71.5%. For the same compound, the growth was 33% in the test on SK-MEL-5 melanoma, 84.9% in the test with UACC-62 melanoma, 51% in the test on LOX IMVI melanoma and 86% in the test on SK-MEL-28 melanoma.

For `COc1cc(Cn2c(-c3ccccc3)cc3c2-c2oncc2CC3)cc(OC)c1OC`, the growth is 27.6% in the test on HCT-15 colon; 4.59% (active) in the test with HT29 colon; -17.3% (active) in the test with SNB-75 CNS; 44.5% in the test on SNB-19 CNS; 24.1% in the test on U251 CNS; 20.6% with PC-3 prostate. For the same compound, the growth in the test on SK-MEL-5 melanoma is 18.4%; with UACC-62 melanoma, 47.5%; with LOX IMVI melanoma, 39.4%; with SK-MEL-28 melanoma, 49.7%.

In the case of `COC1=CC(c2ccc[nH]2)=N/C1=C\c1[nH]c(C)c(C(=O)CCCCCCCCC(=O)O[C@H]2CC[C@H]3C4CCc5cc(O)ccc5C4CC[C@]23C)c1C` (stereo not given in full), the growth in the test on HCT-15 colon is 41%; in the test with HT29 colon, 14.3%; in the test on SNB-75 CNS, 19.6%; with SNB-19 CNS, 56.2%; with U251 CNS, 20.9%; in the test with PC-3 prostate, 23%. Also, the growth with SK-MEL-5 melanoma was -83% (active); in the test with UACC-62 melanoma it was -48.3% (active); with LOX IMVI melanoma, -44.2% (active); with SK-MEL-28 melanoma, 34.5%.

`COCCOCCOCc1n(Cc2ccc3ccccc3n2)c2ccccc2[n+]1Cc1ccc2ccccc2c1`: the growth with HCT-15 colon was 78.3%; in the test on HT29 colon it was -4.5% (active); with SNB-75 CNS, -5.72% (active); in the test on SNB-19 CNS it was 11.6%; in the test on U251 CNS, 12.4%; with PC-3 prostate, 5.71% (active). Also, the growth with SK-MEL-5 melanoma was -94.1% (active); in the test on UACC-62 melanoma, -38.5% (active); in the test on LOX IMVI melanoma, -76% (active); with SK-MEL-28 melanoma it was 8.66% (active).

These data come from PubChem BioAssay (NCI).
